Test results published in PubChem BioAssay (NCI).
About 79,000 compounds went through this panel and 15% of them were active in at least one assay; those are over-represented in the sample as a whole. No stated cut-off is given here; in the data, active means growth inhibition above about 70%; inactive means the rest.

What was measured:
[1] = NCI Yeast Anticancer Drug Screen. Data for the rad50 strain (AID 155);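 further: 0% = growth of vehicle-only cultures of the same strain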; details: S. cerevisiae rad50 strain growth inhibition; at 50.0 µM; hits give high values
Procedure, shortened: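 Genetically altered yeast (DNA repair pathway); compound treatment; growth inhibition vs vehicle ctrl.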

[2] = NCI Yeast Anticancer Drug Screen. Data for the mec2-1 strain (AID 157); details: S. cerevisiae mec2-1 strain, at 50.0 µM, hits give high values
Procedure, shortened: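 Yeast mec2-1 mutant treated with compound. Readout: growth inhibition vs vehicle controls.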

[3] = NCI Yeast Anticancer Drug Screen. Data for the sgs1 mgt1 strain (AID 161);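 further: 0% = growth of cultures given vehicle only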; details: S. cerevisiae sgs1 mgt1 strain, at 50.0 µM, hits give high values
Procedure, shortened: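 Test agents were incubated with a DNA-repair-mutant yeast strain. Growth was then read and compared against vehicle-treated controls.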

[4] = NCI Yeast Anticancer Drug Screen. Data for the cln2 rad14 strain (AID 165);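 further: 0% = growth equal to vehicle treated cultures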; details: S. cerevisiae cln2 rad14 strain, at 50.0 µM, hits give high values
Procedure, shortened: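 cln2 rad14 yeast strain; compound exposure; growth inhibition read vs vehicle controls.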

[5] = NCI Yeast Anticancer Drug Screen. Data for the bub3 strain (AID 167); details: S. cerevisiae bub3 mutant strain, at 50.0 µM, hits give high values
Procedure, shortened: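 Yeast carrying a defined mutation is treated with each compound, and growth is compared with that of vehicle-exposed cells to give inhibition.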

[6] = NCI Yeast Anticancer Drug Screen. Data for the mlh1 rad18 strain (AID 175); details: S. cerevisiae mlh1 rad18 strain growth inhibition; at 50.0 µM; hits give high values
Procedure, shortened: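 Yeast w/ defined DNA-repair lesions; compound exposure; growth vs vehicle controls → % inhibition.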

Measured: growth inhibition

O=C(O)CNS(=O)(=O)c1ccccc1
inactive: [1] -43.5% | [2] -7.7% | [3] -23.1% | [4] -24.6% | [5] -0.8% | [6] 6%

Clc1ccc(OCc2nnc3n2N=C(c2ccccc2)CS3)cc1
inactive: [1] 36.5% | [2] 7.1% | [3] 15.9% | [4] 36.2% | [5] 23.5% | [6] 15.9%

COC(=O)CCCc1c[nH]c2ccccc12
inactive: [1] 7.2% | [2] -9.8% | [3] -3.9% | [4] -0.95% | [5] 14.2% | [6] -1.05%

CNS(=O)(=O)c1ccc(Cl)cc1
inactive: [1] 29.9% | [2] 11.7% | [3] 13.9% | [4] 13.3% | [5] 5.9% | [6] 20.1%

CCCCCCCCCCCCCCCCCCCOc1ccc(OCCCCCCCCCC)cc1
inactive: [1] 33.9% | [2] -2.05% | [3] 24.6% | [4] -10.4% | [5] 0.2% | [6] 7.15%

NC(N)=NS(=O)(=O)c1ccc(NC(=O)c2cccc3c(N)c4ccccc4nc23)cc1
inactive: [1] 5.35% | [2] 5.95% | [3] -0.2% | [4] 8.65% | [5] -9% | [6] -10.2%

N#C/C(=C\c1c(Cl)cccc1Cl)c1nc(-c2ccc(Cl)cc2)cs1
inactive: [1] -32.4% | [2] -40.6% | [3] -25.5% | [4] -23.6% | [5] -17.4% | [6] -32.9%

ON(Cc1ccccc1)Cc1ccccc1
inactive: [1] -3.95% | [2] -26.9% | [3] 12.9% | [4] 12.8% | [5] 9.5% | [6] -19.1%

NC(=O)N/N=C1\CCc2ccccc2C1
inactive: [1] 12.8% | [2] -12.3% | [3] -25.8% | [4] 22.4% | [5] -42.3% | [6] -2.8%

COc1ccc(Cc2cn(C)cc(Cc3ccc(OC)cc3)c2=O)cc1
inactive: [1] 4.7% | [2] 0.8% | [3] 7.15% | [4] -7.45% | [5] -1.2% | [6] -4.45%

CCOC(=O)Nc1ccc(Cl)cc1Cl
inactive: [1] -16.3% | [2] -8.2% | [3] -4.7% | [4] -16.7% | [5] -8.75% | [6] 1.15%

Cc1cc2nc(Cl)n(C3OC(CO)C(O)C3O)c2cc1C (stereo unspecified)
inactive: [1] 16.6% | [2] -7.15% | [3] 0.15% | [4] 4.8% | [5] -1% | [6] 12.8%

CCNc1ncnc2c1cnn2C
inactive: [1] 0.45% | [2] -1.45% | [3] 2.45% | [4] -36% | [5] -2.8% | [6] -8.4%

O=S(=O)(c1ccccc1)c1ccccc1Br
inactive: [1] 8% | [2] 14.8% | [3] -3.3% | [4] -18.4% | [5] -10.2% | [6] 35%

O=S(=O)(O)c1cccc2cccc(Nc3ccccc3)c12
inactive: [1] -0.5% | [2] 0.35% | [3] 8.85% | [4] -33.1% | [5] -14.8% | [6] 25.4%

CCCCC(CC)(CC(=O)O)CC(=O)O
inactive: [1] 10.4% | [2] 9.85% | [3] 12.3% | [4] -14.8% | [5] 7.85% | [6] 7.1%

CCc1ccc(C(=O)CN2CCCc3ccccc32)cc1
inactive: [1] -13.4% | [2] 0.7% | [3] -6.55% | [4] -17.2% | [5] 1.95% | [6] -13.8%

O=C1c2ccccc2C(O)(c2ccccc2)c2ccccc21
inactive: [1] 13.4% | [2] 20.6% | [3] 13.8% | [4] -21.6% | [5] 13.4% | [6] 0.35%

Oc1ccc(Br)cc1C(c1ccc2c(c1)OCO2)N1CCOCC1 (stereo unspecified)
inactive: [1] 8.65% | [2] 14.3% | [3] -7.8% | [4] 14.4% | [5] 1.45% | [6] 15.5%

CCOC(=O)c1ccc(NC(=S)N(CCC#N)C2CCCCC2)cc1
inactive: [1] 33.4% | [2] 7.2% | [3] 62.5% | [4] 27.1% | [5] 48.4% | [6] 30.9%

O=C(COc1ccccc1)Nc1ccc(C(=O)O)cc1
inactive: [1] -2.95% | [2] -3.6% | [3] -3.35% | [4] 1.85% | [5] 22.1% | [6] 25.3%

Cc1ccc(NC(=O)c2ccccc2N)cc1
inactive: [1] -0.9% | [2] -8.5% | [3] -0.95% | [4] -16.8% | [5] -12.4% | [6] 18%

CCCCCC(Nc1nncs1)Nc1nncs1
inactive: [1] -4.2% | [2] -20.5% | [3] 14.9% | [4] 6.1% | [5] 8.4% | [6] 12.6%

Fc1cccc(CSc2cnnc(SCc3cccc(F)c3)c2SCc2cccc(F)c2)c1
inactive: [1] -14.8% | [2] -7.1% | [3] -13.7% | [4] 14.6% | [5] -10.8% | [6] -32%

COc1cc(C2(C)SCCCS2)cc(OC)c1OC
inactive: [1] -10.9% | [2] -8.1% | [3] -4.05% | [4] 0.2% | [5] 25.8% | [6] -15.3%

Clc1ccc2nsnc2c1
inactive: [1] 14.2% | [2] -12.8% | [3] 24.9% | [4] 16.8% | [5] 18.9% | [6] 35%

CCOC(=O)c1ccc(NC(=O)/C=C/c2ccccc2)cc1
inactive: [1] -4.55% | [2] 11.4% | [3] 17.4% | [4] -24.3% | [5] 30.1% | [6] 6.3%

CN(C)C(=O)c1cccnc1
inactive: [1] 0.25% | [2] -4.25% | [3] -4.8% | [4] 27.1% | [5] -18.2% | [6] -2.35%

O=N[C@@H]1CCC[C@H](Cl)C1
inactive: [1] 3.95% | [2] -6.65% | [3] -0.1% | [4] 17.2% | [5] 5.75% | [6] 15.6%

Cc1cccc(Cl)c1NC(=O)C(Cl)Cl
inactive: [1] 6.35% | [2] 9.75% | [3] 8% | [4] 4.55% | [5] 17.3% | [6] 14.9%

CCN(Cc1ccc(CN(CC)C(=O)c2c(-c3ccccc3)noc2C)cc1)C(=O)c1c(-c2ccccc2)noc1C
inactive: [1] 13.6% | [2] -8.1% | [3] 5.1% | [4] 17.8% | [5] 0.2% | [6] -13.6%

COc1ccc(C(CC(=O)O)CC(=O)O)cc1
inactive: [1] 46.3% | [2] 12.3% | [3] 16.9% | [4] 15.1% | [5] 6.35% | [6] 44.5%

O=C1CSC(c2cccs2)N1CCN1C(=O)CSC1c1cccs1 (stereo unspecified)
inactive: [1] 4.65% | [2] -2.1% | [3] -6.2% | [4] -6.75% | [5] 1.1% | [6] -0.25%

O=C(/N=C/c1c(O)c2ccccc2oc1=O)NC1CCCCC1
inactive: [1] -16.1% | [2] -9.2% | [3] -25.9% | [4] 0.65% | [5] -17.6% | [6] -5.8%

CC1=CC(=O)c2ccc(F)cc2C1=O
inactive: [1] -11.8% | [2] -3.85% | [3] 15% | [4] -2.9% | [5] -7.95% | [6] 13.8%

Cn1cc(C(=O)c2ccccc2)c2ccccc2c1=O
inactive: [1] 41.5% | [2] -4.4% | [3] 23.8% | [4] 8.25% | [5] 31.9% | [6] 16.4%

NC(=O)/C=C/c1cccnc1
inactive: [1] 4.6% | [2] -0.65% | [3] -7.75% | [4] -34.1% | [5] 11% | [6] 13%

NNC(=O)C(=O)N/N=C1\CCCC1C(=O)CCC(=O)Nc1cccc(Cl)c1 (stereo unspecified)
inactive: [1] -35.5% | [2] -33.4% | [3] -32.3% | [4] -1.65% | [5] -24.1% | [6] -30.9%

O=C(NC1C2CC3CC(C2)CC1C3)c1cc(/C=C/c2ccccc2)[nH]c(=S)n1 (stereo unspecified)
inactive: [1] 15.1% | [2] 2.35% | [3] 13.1% | [4] 12.2% | [5] -2.25% | [6] 14.3%

CCCCC(c1nc2c(c3c1CCCC3)CCCC2)C(O)(C(F)(F)F)C(F)(F)F (stereo unspecified)
inactive: [1] 13.1% | [2] 7% | [3] 10.2% | [4] -4.15% | [5] -2.1% | [6] 16.4%

COC(=O)c1cccc(O)c1O
inactive: [1] 12.9% | [2] -0.3% | [3] -1.5% | [4] -41.4% | [5] 18% | [6] -0.65%
